In ChEMBL document CHEMBL3988442, “University of Dundee, Small-Polar-MMV Screening Library” (2021) one finds Percent Effect data, which are given here for eight compounds.

Design in all cases: scale not given: direction of the effect not stated beside the values
Assay [1] deals with Protein translocase subunit SecA (Escherichia coli (strain K12)) (UniProt P10408). Kind of assay: Assay to Identify E. coli SecA ATPase Inhibitors. The format is functional. The settings on record: 30 µM.
Assay [2] has as its target T1, Ubiquitin-activating enzyme e1, putative (Leishmania donovani (strain BPK282A1)) (UniProt E9BSI1).
T1 sequence (whole entry): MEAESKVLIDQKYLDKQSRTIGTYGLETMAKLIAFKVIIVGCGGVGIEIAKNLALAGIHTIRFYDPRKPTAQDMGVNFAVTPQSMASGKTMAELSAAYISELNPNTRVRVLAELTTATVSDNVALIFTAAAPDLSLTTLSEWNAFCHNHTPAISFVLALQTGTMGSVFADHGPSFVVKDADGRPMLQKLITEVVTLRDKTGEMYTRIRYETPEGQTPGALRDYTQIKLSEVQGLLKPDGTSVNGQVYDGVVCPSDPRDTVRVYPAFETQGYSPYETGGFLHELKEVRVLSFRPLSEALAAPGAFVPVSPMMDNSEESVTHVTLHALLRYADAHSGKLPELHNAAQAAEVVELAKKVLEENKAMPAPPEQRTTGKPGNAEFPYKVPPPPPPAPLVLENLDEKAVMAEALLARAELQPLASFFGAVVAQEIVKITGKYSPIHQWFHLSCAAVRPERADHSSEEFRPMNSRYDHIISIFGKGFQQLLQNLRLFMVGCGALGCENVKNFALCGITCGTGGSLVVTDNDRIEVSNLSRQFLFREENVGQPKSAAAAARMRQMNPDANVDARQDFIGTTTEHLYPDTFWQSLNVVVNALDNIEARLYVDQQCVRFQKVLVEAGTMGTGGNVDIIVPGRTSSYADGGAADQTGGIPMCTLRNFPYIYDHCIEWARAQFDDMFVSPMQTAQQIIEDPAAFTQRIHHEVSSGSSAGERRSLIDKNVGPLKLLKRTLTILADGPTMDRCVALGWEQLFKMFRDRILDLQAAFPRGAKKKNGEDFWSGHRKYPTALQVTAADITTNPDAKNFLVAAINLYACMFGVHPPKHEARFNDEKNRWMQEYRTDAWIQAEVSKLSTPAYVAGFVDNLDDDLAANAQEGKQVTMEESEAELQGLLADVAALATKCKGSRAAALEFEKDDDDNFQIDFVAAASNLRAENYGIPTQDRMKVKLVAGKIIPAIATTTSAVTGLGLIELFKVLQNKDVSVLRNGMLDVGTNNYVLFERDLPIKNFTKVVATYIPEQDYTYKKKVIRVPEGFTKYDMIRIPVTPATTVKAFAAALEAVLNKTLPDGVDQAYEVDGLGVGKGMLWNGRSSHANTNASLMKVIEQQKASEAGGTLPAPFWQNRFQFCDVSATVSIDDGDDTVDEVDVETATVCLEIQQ
Kind of assay: Leishmania donovani Ubiquitin Activating Enzyme (LdE1). The format is functional. The settings on record: 30 µM.

The target of assay [3] is AMP-activated protein kinase, AMPK (Homo sapiens) (UniProt P54646+O43741+P54619+Q9UGJ0+Q9Y478+Q13131+Q9UGI9). The assay is described as follows: AMP-dependent Kinase enzyme assay. An in vitro enzyme assay that detects ADP turnover that is directly proportional to AMPK activity. This uses naive AMPK that is activated during the assay with MK-8722. The format is functional. The settings on record: 30 µM.

In assay [4] the target is Sialic acid-binding Ig-like lectin 9 (Homo sapiens) (UniProt Q9Y336). The assay is described as follows: Hs-Siglec9 ALPHAscreen SOP 20170721. The following applies: 10 µM.
Another assay deals with Trypanosoma cruzi. The assay is described as follows: Trypanosoma cruzi phosphomannomutase and mannose-1-phosphate guanylyltransferase assay. The format is functional. The following applies: 10 µM.
Assay [5] deals with T2, Arginase-2, mitochondrial (Homo sapiens) (UniProt P78540).
T2 sequence (whole entry): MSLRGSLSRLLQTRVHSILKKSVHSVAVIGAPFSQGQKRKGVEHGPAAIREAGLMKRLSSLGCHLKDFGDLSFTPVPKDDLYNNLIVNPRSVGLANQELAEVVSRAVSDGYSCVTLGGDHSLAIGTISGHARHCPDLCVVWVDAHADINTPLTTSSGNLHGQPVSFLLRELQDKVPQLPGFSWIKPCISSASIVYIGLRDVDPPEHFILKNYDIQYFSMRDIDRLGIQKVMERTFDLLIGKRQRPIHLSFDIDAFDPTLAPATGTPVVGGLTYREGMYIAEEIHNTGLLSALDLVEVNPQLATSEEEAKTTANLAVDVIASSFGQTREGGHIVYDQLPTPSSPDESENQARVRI
The assay is described as follows: in vitro enzyme assay to detect the production of urea directly proportional to the activity of Arginase II. Note: in the data most compounds retested in dose-response had high values. Format: functional. The following applies: 33.3 µM.

For assay [6], the target named is T3, Proteasome subunit beta (Trypanosoma cruzi) (UniProt O96673).
T3 sequence (whole entry): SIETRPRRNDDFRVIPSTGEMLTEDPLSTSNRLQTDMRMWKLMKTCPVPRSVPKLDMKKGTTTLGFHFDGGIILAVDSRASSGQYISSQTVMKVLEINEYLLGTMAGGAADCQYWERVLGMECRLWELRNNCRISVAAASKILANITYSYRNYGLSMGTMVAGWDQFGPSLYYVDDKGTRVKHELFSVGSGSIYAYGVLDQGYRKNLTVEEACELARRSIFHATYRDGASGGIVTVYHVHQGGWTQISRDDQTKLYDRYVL
The assay is described as follows: Trypanosoma cruzi proteasome chymotrypsin-like activity (TcProtChymo) assay. Note: in the data most compounds retested in dose-response had high values. Format: functional. The settings on record: 9.37 µM.

For another assay, the species on record is Homo sapiens. The assay is described as follows: To identify inhibition of the IFN signalling (Jak-Stat) pathway via expression of an eGFP reporter gene under the control of an IFN-stimulated response element (ISRE) containing MxA promoter. The settings on record: 30 µM. Format: functional. A general note: In a reporter assay the amount or activity of a reporter protein is the signal.

Assay [7] deals with T4, Tyrosyl-tRNA synthetase, putative (Trypanosoma cruzi (strain CL Brener)) (UniProt Q4DSP6).
T4 sequence (whole entry): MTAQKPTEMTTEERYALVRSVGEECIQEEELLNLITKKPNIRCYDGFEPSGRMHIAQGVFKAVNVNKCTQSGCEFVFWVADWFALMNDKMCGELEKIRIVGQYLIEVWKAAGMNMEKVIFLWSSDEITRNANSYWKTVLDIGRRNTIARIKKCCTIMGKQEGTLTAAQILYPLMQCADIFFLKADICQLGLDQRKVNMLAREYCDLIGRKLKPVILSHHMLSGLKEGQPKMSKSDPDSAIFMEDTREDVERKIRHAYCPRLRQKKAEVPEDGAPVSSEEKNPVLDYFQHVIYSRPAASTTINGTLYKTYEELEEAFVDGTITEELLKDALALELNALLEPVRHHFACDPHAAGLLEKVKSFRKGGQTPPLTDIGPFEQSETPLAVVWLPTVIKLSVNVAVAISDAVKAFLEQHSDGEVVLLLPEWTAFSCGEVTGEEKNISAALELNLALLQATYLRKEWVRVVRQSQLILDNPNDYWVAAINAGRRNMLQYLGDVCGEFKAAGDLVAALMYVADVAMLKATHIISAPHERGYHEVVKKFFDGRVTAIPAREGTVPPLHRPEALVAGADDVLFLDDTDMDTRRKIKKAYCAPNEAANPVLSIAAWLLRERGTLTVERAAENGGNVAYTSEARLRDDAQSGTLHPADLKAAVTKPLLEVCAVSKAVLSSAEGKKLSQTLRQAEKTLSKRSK
The assay is described as follows: Trypanosoma cruzi tyrosyl tRNA synthetase (TcYRS) _High Tyrosine SOP. Note: in the data most compounds retested in dose-response had high values. Format: functional. The settings on record: 30 µM.

Assay [8] concerns the target T4, Tyrosyl-tRNA synthetase, putative (Trypanosoma cruzi (strain CL Brener)). The assay is described as follows: Trypanosoma cruzi tyrosyl tRNA synthetase (TcYRS) SOP. Format: functional. The following applies: 30 µM.
The target in assay [9] is Chromo domain-containing protein 1 (Saccharomyces cerevisiae (strain ATCC 204508 / S288c) (Baker's yeast)) (UniProt P32657). The assay is described as follows: ScCHD-1 Enzyme Inhibition Assay. Note: in the data most compounds retested in dose-response had high values. The format is functional. The settings on record: 30 µM.

For some of these results: Entries with a potency or affinity are not part of this list.

Chain of Chromo domain-containing protein 1 (Saccharomyces cerevisiae (strain ATCC 204508 / S288c) (Baker's yeast)) (P32657 whole entry, the tested form may be a part): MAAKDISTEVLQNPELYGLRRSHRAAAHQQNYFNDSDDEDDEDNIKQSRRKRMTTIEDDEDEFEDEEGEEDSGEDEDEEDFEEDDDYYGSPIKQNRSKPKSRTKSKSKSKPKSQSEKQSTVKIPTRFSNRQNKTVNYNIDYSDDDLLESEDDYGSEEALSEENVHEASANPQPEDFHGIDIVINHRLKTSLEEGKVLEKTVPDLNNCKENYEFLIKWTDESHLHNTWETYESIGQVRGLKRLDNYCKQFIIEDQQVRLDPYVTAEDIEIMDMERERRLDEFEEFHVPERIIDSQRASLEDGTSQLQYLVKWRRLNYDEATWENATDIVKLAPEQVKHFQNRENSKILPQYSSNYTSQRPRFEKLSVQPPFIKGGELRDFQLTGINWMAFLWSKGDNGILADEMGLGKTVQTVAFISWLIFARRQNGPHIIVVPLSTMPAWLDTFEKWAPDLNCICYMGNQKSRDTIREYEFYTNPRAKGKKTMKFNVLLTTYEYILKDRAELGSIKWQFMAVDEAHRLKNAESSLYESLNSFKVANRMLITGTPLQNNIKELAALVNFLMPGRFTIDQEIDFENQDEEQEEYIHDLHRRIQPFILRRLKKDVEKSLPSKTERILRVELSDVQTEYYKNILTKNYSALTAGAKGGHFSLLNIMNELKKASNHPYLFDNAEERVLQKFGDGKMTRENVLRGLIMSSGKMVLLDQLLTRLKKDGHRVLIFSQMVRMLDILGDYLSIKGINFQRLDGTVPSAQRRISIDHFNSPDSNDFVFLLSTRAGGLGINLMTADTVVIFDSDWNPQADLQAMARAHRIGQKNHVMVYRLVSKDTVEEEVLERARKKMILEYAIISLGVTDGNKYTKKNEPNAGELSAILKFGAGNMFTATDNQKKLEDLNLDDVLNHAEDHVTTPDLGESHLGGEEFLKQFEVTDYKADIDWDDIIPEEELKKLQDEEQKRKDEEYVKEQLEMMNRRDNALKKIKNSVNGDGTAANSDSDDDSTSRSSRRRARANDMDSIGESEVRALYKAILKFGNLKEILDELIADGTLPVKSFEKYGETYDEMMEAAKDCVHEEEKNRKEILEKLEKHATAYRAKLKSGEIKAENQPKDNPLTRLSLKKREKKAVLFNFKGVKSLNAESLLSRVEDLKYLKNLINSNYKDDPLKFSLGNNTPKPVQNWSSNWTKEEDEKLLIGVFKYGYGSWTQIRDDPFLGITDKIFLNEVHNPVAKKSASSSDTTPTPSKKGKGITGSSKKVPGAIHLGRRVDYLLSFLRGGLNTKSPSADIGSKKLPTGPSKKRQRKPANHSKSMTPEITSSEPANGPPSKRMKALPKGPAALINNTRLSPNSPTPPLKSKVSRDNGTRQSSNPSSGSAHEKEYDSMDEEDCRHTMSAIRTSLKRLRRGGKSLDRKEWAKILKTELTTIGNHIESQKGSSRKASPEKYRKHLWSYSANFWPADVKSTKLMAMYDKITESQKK
Chain of Sialic acid-binding Ig-like lectin 9 (Homo sapiens) (Q9Y336 whole entry): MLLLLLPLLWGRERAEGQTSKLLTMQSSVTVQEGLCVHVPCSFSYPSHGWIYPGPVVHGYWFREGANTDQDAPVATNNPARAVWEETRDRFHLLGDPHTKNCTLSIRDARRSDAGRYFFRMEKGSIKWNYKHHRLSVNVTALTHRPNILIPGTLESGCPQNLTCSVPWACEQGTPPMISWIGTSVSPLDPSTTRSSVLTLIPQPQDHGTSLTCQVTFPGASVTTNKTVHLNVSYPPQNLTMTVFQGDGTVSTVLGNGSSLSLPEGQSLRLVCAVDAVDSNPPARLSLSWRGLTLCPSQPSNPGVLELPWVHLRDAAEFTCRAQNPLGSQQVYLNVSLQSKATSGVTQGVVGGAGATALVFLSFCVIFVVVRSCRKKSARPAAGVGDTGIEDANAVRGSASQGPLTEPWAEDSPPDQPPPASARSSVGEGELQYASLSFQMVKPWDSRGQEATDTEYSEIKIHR
Chain of Protein translocase subunit SecA (Escherichia coli (strain K12)) (P10408 whole entry): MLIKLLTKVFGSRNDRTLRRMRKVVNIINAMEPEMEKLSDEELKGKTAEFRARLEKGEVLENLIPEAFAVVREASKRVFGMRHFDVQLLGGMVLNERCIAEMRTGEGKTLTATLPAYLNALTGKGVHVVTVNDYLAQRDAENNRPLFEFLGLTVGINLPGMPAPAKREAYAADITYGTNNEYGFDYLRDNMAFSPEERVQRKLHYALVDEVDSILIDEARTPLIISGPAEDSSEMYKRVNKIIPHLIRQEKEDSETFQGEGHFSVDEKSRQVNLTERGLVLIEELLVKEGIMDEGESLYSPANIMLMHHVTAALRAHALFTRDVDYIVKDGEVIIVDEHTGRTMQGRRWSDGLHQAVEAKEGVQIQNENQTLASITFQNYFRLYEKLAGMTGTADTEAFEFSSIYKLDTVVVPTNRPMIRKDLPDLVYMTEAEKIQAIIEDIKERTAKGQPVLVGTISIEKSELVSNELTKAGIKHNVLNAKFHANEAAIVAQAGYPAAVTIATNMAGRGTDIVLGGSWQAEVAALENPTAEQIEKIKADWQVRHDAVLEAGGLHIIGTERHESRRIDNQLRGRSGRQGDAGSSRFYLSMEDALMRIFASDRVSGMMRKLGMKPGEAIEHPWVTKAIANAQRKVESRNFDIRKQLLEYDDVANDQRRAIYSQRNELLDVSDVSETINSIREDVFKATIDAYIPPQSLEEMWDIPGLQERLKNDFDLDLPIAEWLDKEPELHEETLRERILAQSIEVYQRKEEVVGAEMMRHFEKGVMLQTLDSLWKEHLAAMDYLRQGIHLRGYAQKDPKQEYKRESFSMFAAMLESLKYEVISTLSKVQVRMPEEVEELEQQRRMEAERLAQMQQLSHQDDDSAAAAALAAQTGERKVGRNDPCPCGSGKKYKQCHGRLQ

As for `O=C(c1ccoc1)N1CC[C@H]2OCC[C@@]2(COc2ncccc2F)C1`, the Percent Effect in assay [1] was -6.18%; in assay [2], 18.9%; in assay [3] it was -5.57%; in assay [4], 25.4%; in the assay on Trypanosoma cruzi, 3.23%; in [5], 2.73%. Further, the Percent Effect in assay [6] is 6.78%; in the assay listed under Homo sapiens, -2.11%; in assay [7], 4.3%; in assay [8], 21%; in assay [9], -7.11%.

Regarding `CCN(CC)Cc1ccc(C(=O)N2CCCCC2Cn2cccn2)o1` (stereo not drawn), the Percent Effect in [1] was -1.67%; in assay [2], -5.41%; in assay [3] it was 0.822%; in [4], 4.06%; in the assay on Trypanosoma cruzi, -0.0929%; in [5], -1.29%. Moreover, the Percent Effect in assay [6] was determined as 3.23%; in the assay listed under Homo sapiens, 2.84%; in [7], 0%; in assay [8], 1.22%; in assay [9] it was 0.882%.

`COCCN(C)C[C@@H]1CN(C(=O)c2cccc(C(F)(F)F)c2)C[C@@H]1CO`: the Percent Effect in [1] is -0.782%; in assay [2], 2.7%; in [3], 1.75%; in [4], 21.1%; with Trypanosoma cruzi it was 5.79%; in assay [5], 10%. For the same compound, the Percent Effect was 13.4% in assay [6]; -3.37% in the assay listed under Homo sapiens; 2.65% in assay [7]; 14.6% in [8]; -4.78% in assay [9].

`CC(=O)N1CCCC(Cc2cncc(Br)c2)CC1` (stereo not drawn): the Percent Effect was -8.44% in [1]; 12.2% in [2]; -0.231% in assay [3]; 1.66% in assay [4]; 2.77% in the assay with Trypanosoma cruzi; -2.09% in [5]. Further, the Percent Effect in [6] was 16.4%; in the assay filed under Homo sapiens, 24.7%; in [7] it was 5.38%; in assay [8], 6.49%; in assay [9], -26.1%.

For `O=C(Nc1cccnc1)N1CCC(n2ccc(C(F)(F)F)n2)CC1`, the Percent Effect in assay [1] was -7.93%; in assay [2], 8.22%; in assay [3], -4.95%; in assay [4], 13%; with Trypanosoma cruzi, 3.72%; in assay [5], -0.909%. In addition, the Percent Effect is 10.5% in assay [6]; 2.75% in the assay filed under Homo sapiens; 1.07% in assay [7]; 10% in assay [8]; -5.84% in [9].

With `COc1ccc(C(=O)NCC(c2cccn2C)N2CCCC2)c(OC)c1` (stereo not drawn), the Percent Effect is -5.97% in assay [1]; 13% in [2]; -5.29% in assay [3]; -1.12% in [4]; 1.08% with Trypanosoma cruzi; -1.94% in [5]. The Percent Effect in assay [6] is 18.3%; in the assay filed under Homo sapiens, -21.8%; in [7] it was 6.35%; in assay [8] it was 11.5%; in [9], -8.35%.

`COc1ccc(CNC(=O)NC2CCN(CC(F)F)CC2)cc1C`: the Percent Effect is -6.96% in assay [1]; 5.41% in assay [2]; -0.551% in [3]; 14.3% in assay [4]; 3.23% with Trypanosoma cruzi; 3.72% in assay [5]. Besides, the Percent Effect in [6] was 2.15%; in the assay listed under Homo sapiens it was -4.85%; in assay [7] it was 4.3%; in assay [8], 13.6%; in assay [9] it was -4.89%.

`CCN1CC(C(=O)N2CCC(Oc3ccccc3Cl)CC2)CC1=O` (stereo not drawn): the Percent Effect in [1] was -1.39%; in assay [2], 2.74%; in assay [3], 6.94%; in assay [4], -1.45%; in the assay with Trypanosoma cruzi, -11.5%; in assay [5], -4.39%. The Percent Effect was 16.7% in [6]; 42.2% in the assay filed under Homo sapiens; 3.12% in assay [7]; -30.9% in assay [8]; -5.81% in [9].
